# DAX1 inh-1: DAX1 (NR0B1) inhibitors, primary screen, cell-based, HEK293, Gal4-DAX1, luciferase luminescence | hit rate 0.99% among 340,000 | AID 504766, 2011 | HEK293 Gal4-DAX1 luciferase reporter | Nuclear receptor subfamily 0 group B member 1 (Homo sapiens), P51843 | inhibition, % at 6.75 µM;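 active = inhibition above the mean over all tested compounds plus 3 SD, cut at about 4.2% in these data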;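 note: inhibition shows as a rise in luminescence from relieved DAX1 repression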
# hgDAF-12 ag: H. glycines DAF-12 receptor agonists, primary screen, cell-based, luminescence, HEK293, GAL4 fusion, UAS-luciferase | Nuclear hormone receptor DAF-12 (Heterodera glycines), GAL4 fusion | hit rate 1.8% among 370,000 | HEK293 GAL4-hgDAF12 UAS-luciferase reporter, agonist luminescence; normalized to butyrate control | activation, % at 6.8 µM;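 active = activation above a cutoff set at the mean of all screened compounds plus 3 SD, cut at about 10% in these data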
# ssDAF12 agonist: S. stercoralis DAF-12 nuclear receptor activators, primary screen, cell-based, luminescence, HEK293, GRIP1 co-expression, lit1-tk-luc; AID 652126, 2013; HEK293 ssDAF-12/GRIP1 lit1-tk-luc reporter; % of 3 µM dafachronic acid response; activation, % at 6.8 µM; hit rate 1% among 370,000;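 active = activation above the mean over all tested compounds plus 3 SD, cut at about 0.9% in these data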
# hcDAF-12 act: H. contortus DAF-12 nuclear receptor activators, primary screen, cell-based, luminescence, HEK293, lit1-tk-luc reporter; HEK293 hcDAF-12 lit1-tk-luc reporter; 0% DMSO, 100% Δ7-dafachronic acid; activation, % at 6.8 µM; hit rate 1.4% among 370,000;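 active = activation above the mean of all tested compounds plus 3 SD, cut at about 5.5% in these data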
# DAX1 inh-2: DAX1 (NR0B1) inhibitors on StAR promoter, primary screen, cell-based, luminescence, SF-1 (NR5A1), full-length DAX-1. HEK293T StAR-luciferase reporter, SF-1/DAX-1 repression relief. inhibition, % at 6.8 µM. hit rate 1.1% among 370,000;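 active = inhibition above the mean over all tested compounds plus 3 SD, cut at about 3.6% in these data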;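 note: higher inhibition means more luminescence from relief of DAX-1 repression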
# hgDAF12 ag: H. glycines DAF-12 receptor agonists, confirmation, cell-based, luminescence, HEK293, GAL4-LBD fusion | hit rate 80% among 3,300 | shares compounds with hgDAF-12 ag | activation, % at 6.8 µM | HEK293 GAL4-hgDAF12 luciferase reporter, agonist mode; percent of butyrate response;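 active = mean activation over triplicate wells above the hit cutoff derived from the earlier primary screen, cut at about 11% in these data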
# LXR ag 2: LXR agonists, Gal4 luciferase reporter, confirmation, counter-screen for hgDAF-12 agonist project, cell-based, luminescence, HEK293, H. glycines campaign; 24 h; shares compounds with hgDAF-12 ag; activation, % at 6.8 µM; 3,300 tested, under 10 active;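 active = mean activation of the triplicate above a set limit carried over from the primary screen, none filed active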
# Target sequence (P55055 whole entry, looked up, the tested form may be a part): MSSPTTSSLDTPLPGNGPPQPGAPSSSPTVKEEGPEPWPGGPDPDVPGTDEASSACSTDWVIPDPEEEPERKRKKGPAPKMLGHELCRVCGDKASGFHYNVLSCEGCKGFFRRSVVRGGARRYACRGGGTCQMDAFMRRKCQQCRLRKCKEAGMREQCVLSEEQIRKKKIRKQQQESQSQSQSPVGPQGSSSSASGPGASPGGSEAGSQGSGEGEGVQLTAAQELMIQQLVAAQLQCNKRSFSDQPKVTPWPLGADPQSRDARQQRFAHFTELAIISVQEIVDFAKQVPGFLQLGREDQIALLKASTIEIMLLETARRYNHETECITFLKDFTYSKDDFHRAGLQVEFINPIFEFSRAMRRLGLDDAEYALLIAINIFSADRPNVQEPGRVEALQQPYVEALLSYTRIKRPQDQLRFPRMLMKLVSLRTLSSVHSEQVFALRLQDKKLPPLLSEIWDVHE
# Numbers stand for hits; n = inactive; x = no result given. Sampled rows, rich in hits. Any-hit rate of the full collection: about 4.1%.
SMILES,DAX1 inh-1,hgDAF-12 ag,ssDAF12 agonist,hcDAF-12 act,DAX1 inh-2,hgDAF12 ag,LXR ag 2
Cc1ccc(SCc2nc3ccccc3[nH]2)cc1,n,14,n,n,n,12,n
Cn1c(=O)c(=O)n(C)c2cc(S(=O)(=O)N3CCN(Cc4ccc(F)cc4)CC3)ccc21,x,n,n,n,n,x,x
N/C(=N\OC(=O)COc1ccc(Cl)cc1Br)c1ccncc1,n,16,1.3,n,n,19,n
Oc1ccccc1N1CCN(c2ccc3ccccc3n2)CC1,n,16,n,n,n,15,n
CC(=O)N1CCC(=NNc2nc3ccccc3[nH]2)CC1,x,16,n,n,n,n,n
Cc1ccc(S(=O)(=O)N2C=C(c3ccccc3)c3ccccc3-c3ccccc32)cc1,x,n,n,n,x,x,x
CN(C)CCCNc1ncnc2c1cnn2-c1ccccc1,n,x,x,x,x,x,x
CCOC(=O)[C@]12CCCC=C1N(CCCOC)C(=O)[C@@H]2CC(=O)N1CCCCC1,x,n,n,n,n,x,x
O=C(NCC1CCCO1)c1sc2ccccc2c1Cl (stereo not drawn),n,13.8,n,n,n,n,n
O=C(N/N=C/c1ccccn1)c1c[nH]c2ccccc12,n,15,n,n,n,13,n
Cc1cc(-c2n[nH]c(=S)n2N=Cc2cc(Br)ccc2F)n[nH]1,x,n,n,n,n,x,x
O=C(N/N=C/c1ccccc1)c1n[nH]c2c1CCCC2,n,17,1.1,n,n,16,n
O=C(O)c1cccc2c1C(=O)N(c1ccccc1)C2,n,n,n,n,n,x,x
N#Cc1ccc(S(=O)(=O)N2CCCc3nc(-c4ccccc4)ccc32)cc1,x,n,n,n,n,x,x
S=C(SCc1c(Cl)cccc1Cl)N1CCSCC1,x,n,n,n,n,x,x
Cc1ccc(NC(=O)C2CC3CCC2C3)c(C)c1 (stereo not drawn),x,n,n,n,x,x,x
O=C1N2Cc3ccccc3C2CS(=O)(=O)N1C1CCCC1 (stereo not drawn),x,n,n,n,n,x,x
Cc1ccccc1-c1ccc2c(c1)[C@@H]1C[C@H](N(C)C(=O)c3ccco3)[C@H]([C@H](C)O)CN1CC2,x,n,n,n,n,x,x
CCCc1nc2c(C)cc(Br)cn2c1Cc1ccccc1OC,x,n,n,n,n,x,x
Cc1cccc(NC(=O)NN(C(=O)c2ccccc2Cl)C(C)(C)C)c1,x,13,n,n,n,n,n
COc1ccc(/C(N)=N/OC(=O)CC2CCCCC2)cc1OC,n,n,n,n,n,x,x
CC(C)(C)C(=O)Nc1nc(-c2ccccc2)ns1,n,n,n,n,n,x,x
CCCCc1ccc(Nc2ncnc3nc[nH]c23)cc1,n,13,n,n,n,n,n
O=S1(=O)c2ccc(N3CC[C@H](O)C3)cc2OCCCN1C1CC1,x,n,n,n,n,x,x
Cc1ccccc1C(=O)NC1CCCCN(Cc2ccc(Cl)cc2)C1=O (stereo not drawn),x,n,n,n,n,x,x
SMILES,DAX1 inh-1,hgDAF-12 ag,ssDAF12 agonist,hcDAF-12 act,DAX1 inh-2,hgDAF12 ag,LXR ag 2
COc1ccccc1C(=O)N/N=C(\C)CC(=O)Nc1ccc(Nc2ccccc2)cc1,n,n,n,n,n,x,x
Nc1ccc(-c2nc3ccc([N+](=O)[O-])cc3[nH]2)cc1,n,16,n,n,4.3,15,n
Cc1ccc(-c2cc(C(=O)NCC3CCCO3)no2)cc1 (stereo not drawn),n,14.3,n,n,n,13.1,n
c1cc2c(cc1-c1csc(NNC3=NCCCCC3)n1)OCCO2,x,15,n,n,n,n,n
COc1cc2c(cc1OC)C(=Cc1ccc(N(C)C)cc1)C=C2,n,n,n,n,n,x,x
CC12CCC(C(=O)Nc3nc4ccccc4s3)(OC1=O)C2(C)C (stereo not drawn),n,13,n,n,n,n,n
CC(C)C(=O)Nc1ccc(-c2nnc(-c3ccccc3)o2)cc1,n,14,n,n,n,17,n
O=[N+]([O-])c1ccc(Cl)c(S(=O)(=O)Nc2ccc3cn[nH]c3c2)c1,n,n,n,n,n,x,x
O=C(OCc1ccccc1)[C@H](Cc1ccccc1)NC(=O)[C@@H]1CC=C[C@@H]2CCN(Cc3ccccc3)C(=O)[C@@H]21,x,n,n,n,x,x,x
Nc1nnc(-c2ccc(Cl)cc2Cl)s1,n,15,n,n,n,n,n
Nc1ccc(CCc2nc3ccccc3o2)cc1,n,13,n,n,n,13,n
CC(=O)Nc1ccc(C(=O)OCc2ccc(F)cc2Cl)cc1,n,24,n,n,n,n,n
C/C(CCc1ccccc1)=N\NC(=O)c1ccccc1,n,14,n,n,n,n,n
Cc1ccc(-c2ccc(C)c(N)c2C)c(C)c1N,n,n,n,n,n,x,x
NCCc1c(C(=O)O)[nH]c2ccc([N+](=O)[O-])cc12,n,n,n,n,n,x,x
COc1cccc(/C=N/NC(=S)Nc2cccnc2)c1,n,n,n,n,n,x,x
CSc1ccc(C2NC(=O)c3ccccc3N2)cc1 (stereo not drawn),4.6,15,n,n,n,14,n
NC(N)=Nc1nc(C2COc3ccccc3O2)cs1 (stereo not drawn),n,13.6,n,n,n,17.5,n
CC(C)N(Cc1nccn1C)C(=O)CCc1nnc(CCCc2ccccc2)o1,n,14,n,n,n,n,n
CC(=O)C(/C=N/c1cc(-c2ccc(C)cc2)nn1-c1ccccc1)=C(\C)O,n,19,1.1,5.6,n,n,n
Cc1ccc(NC(=O)c2noc3c2CCC3)cc1C,n,18.8,n,n,4.2,19.1,n
CCN(CC)CCCN1C(=O)C(=O)/C(=C(/O)c2ccc(OC)cc2)C1c1ccco1 (stereo not drawn),n,14,n,n,n,n,n

# From PubChem BioAssay
